Shown is part of a subset that was picked to be rich in hits.
ALR H2O2 inh: inhibitors of human sulfhydryl oxidase ALR | AID 485317 | purified ALR, DTT oxidation, H2O2 HRP-luminol luminescence | inhibition, % (concentration not given with the values) | P55789 | 290,000 compounds, 3.8% hits;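 active means mean replicate inhibition above about 79%, with every replicate also reaching it, limit read from the data; inconclusive means only one of the two criteria met; inactive means mean below limit and not every replicate reaching it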
Target sequence (P55789 whole entry, looked up): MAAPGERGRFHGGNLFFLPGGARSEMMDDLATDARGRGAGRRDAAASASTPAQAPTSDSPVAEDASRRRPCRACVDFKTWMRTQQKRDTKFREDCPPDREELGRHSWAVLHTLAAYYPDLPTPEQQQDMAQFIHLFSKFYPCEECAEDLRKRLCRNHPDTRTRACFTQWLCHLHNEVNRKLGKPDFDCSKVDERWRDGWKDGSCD
PDI turbidity: PDI (human) enzyme inhibition; P07237; PDI insulin aggregation turbidity, A650, 90 min; inhibition, % at 10 µM; 350,000 compounds, 0.052% hits; AID 588391;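 active means mean inhibition across replicates of 30% or more, whatever share of single replicates reach that level; inconclusive means mean inhibition below 30% while every single replicate reaches 30%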
CendR NRP1 mod: modulators of CendR peptide binding to human neuropilin-1; O14786; AID 602438; FAM-RPARPAR peptide binding to NRP-1, fluorescence polarization; inhibition, % at 25 µM; 360,000 compounds, 0.85% hits;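 active means inhibition or corrected inhibition above about 18%, plus a signal ratio from 0.5 to 1.5, limit read from the data, passing the limit was not always enough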
ARNT-TACC3 inh: disruptors of human ARNT/TACC3 interaction; AlphaScreen His-ARNT PAS-B/GST-TACC3 binding, luminescence; TACC3 fragment carries E629A point mutation; inhibition, % at 9.99 µM; 390,000 compounds, 0.66% hits;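 active means mean inhibition of replicates at least 50% and at least half of replicates each reaching 50%; inconclusive means half or more replicates reach 50% but mean below 50%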
ERp5 block: blocks human ERp5 reductase activity on insulin | Q15084 | ERp5 insulin aggregation, absorbance 650 nm, 90 min | inhibition, % at 9.99 µM | 350,000 compounds, 0.05% hits;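 active means mean replicate inhibition above about 25%, with every replicate also reaching it, limit read from the data, passing the limit was not always enough; inconclusive means only one of those two criteria met; inactive means neither criterion met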
Target sequence (Q15084 whole entry, looked up): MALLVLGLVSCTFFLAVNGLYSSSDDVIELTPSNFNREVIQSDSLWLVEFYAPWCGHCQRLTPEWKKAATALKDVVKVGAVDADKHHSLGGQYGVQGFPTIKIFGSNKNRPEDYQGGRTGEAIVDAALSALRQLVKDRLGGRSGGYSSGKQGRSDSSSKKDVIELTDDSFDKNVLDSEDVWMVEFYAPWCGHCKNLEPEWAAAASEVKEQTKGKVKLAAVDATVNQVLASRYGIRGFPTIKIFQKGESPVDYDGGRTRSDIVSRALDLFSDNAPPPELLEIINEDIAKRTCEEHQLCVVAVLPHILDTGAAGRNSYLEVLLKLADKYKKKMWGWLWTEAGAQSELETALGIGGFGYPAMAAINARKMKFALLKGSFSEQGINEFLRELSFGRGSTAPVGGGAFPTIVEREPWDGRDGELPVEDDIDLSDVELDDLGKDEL
PglD DTNB: blocks C. jejuni PglD acetyltransferase activity. purified PglD enzyme, DTNB colorimetric CoA detection. AID 602405. inhibition, % at 12.5 µM. 360,000 compounds, 0.098% hits; in the data active means inhibition above about 16%, passing the limit was not always enough; inconclusive means no clear call, values can overlap the other calls
Of the large screens only hits and unclear results are named; the others gave an inactive call.

COc1cccc(CNCC(=O)Nc2ccc(N3CCOCC3)cc2)c1	ALR H2O2 inh 99 (no result: ARNT-TACC3 inh, PglD DTNB)
O=C(CSc1nc(O)cc(=O)[nH]1)N1CCCc2ccccc21	ALR H2O2 inh 99 (no result: ERp5 block)
CO[C@@H]1CN(C)C(=O)c2cc(NC(=O)c3cc(C)on3)ccc2OC[C@@H](C)N(S(=O)(=O)c2ccccc2)C[C@H]1C	none (no result: ALR H2O2 inh, PDI turbidity, CendR NRP1 mod)
CN1CCN(/N=C/c2nc(-c3cccc([N+](=O)[O-])c3)n3ccccc23)CC1	ALR H2O2 inh 99 (no result: PglD DTNB)
CO[C@@H]1CN(C)C(=O)c2ccc(NC(=O)Nc3cccc(F)c3)cc2OC[C@@H](C)N(C(C)=O)C[C@H]1C	none (no result: ALR H2O2 inh, PDI turbidity, CendR NRP1 mod)
CC(=O)Nc1cc(-c2ccccc2F)cn2c(-c3ccccc3)cnc12	none (no result: ALR H2O2 inh, ARNT-TACC3 inh)
O=C(c1cnccn1)N1CC(=O)N2[C@H](CO)[C@H](c3ccc(C#CCc4ccccc4)cc3)[C@@H]2C1	none (no result: ALR H2O2 inh, PDI turbidity, CendR NRP1 mod, ARNT-TACC3 inh, PglD DTNB)
O=C(O)CCNc1ccc(NCCC(=O)O)c2c1C(=O)c1ccccc1C2=O	ALR H2O2 inh 99, CendR NRP1 mod 46 (no result: ARNT-TACC3 inh, PglD DTNB)
COC(=O)N/N=C(C)/C=C/c1ccccc1	none (no result: ERp5 block)
Oc1csc(Cc2nc(-c3ccc(Br)cc3)cs2)n1	none (no result: PglD DTNB)
Cc1cc(=O)[nH]c(SCC(=O)N2CCCc3ccccc32)n1	none
Cc1cccc(-c2nnc(SCC(=O)Nc3ncccn3)n2C)c1	none
CN(C)CC#Cc1cccc(-c2nc(C(=O)N[C@@H]3CCN(Cc4ccccc4)C3)cc3c2[C@@H](CCO)N(S(=O)C(C)(C)C)C3)c1 (stereo partly specified)	none (no result: ALR H2O2 inh, PDI turbidity, CendR NRP1 mod, ARNT-TACC3 inh, PglD DTNB)
O=C(CSc1nc(O)cc(=O)[nH]1)Nc1ccc2c(c1)CCC2	ALR H2O2 inh 99 (no result: ARNT-TACC3 inh, ERp5 block)
CCOC(=O)c1c(CC(C)C)csc1NC=O	CendR NRP1 mod 30.4 (no result: ERp5 block)
C=CCn1c(CNc2ccccc2)nnc1SCC(=O)N/N=C/c1ccc(O)cc1O	ARNT-TACC3 inh 58 (no result: ERp5 block)
CN(C[C@H]1N[C@@H](CO)[C@@H]1c1ccc(C2=CCCC2)cc1)C(=O)c1ccccn1	none (no result: ALR H2O2 inh, PDI turbidity, CendR NRP1 mod)
Nc1ccc(SCc2cccnc2)cc1	ALR H2O2 inh 99.6
COc1ccc(NC(=O)Nc2ccc3c(c2)CC(=O)N([C@H](C)CO)C[C@H](C)[C@@H](CN(C)S(C)(=O)=O)O3)cc1	none (no result: ALR H2O2 inh, PDI turbidity, CendR NRP1 mod)
Cc1nc2ccc(C(=O)Nc3ccc(N(C)C)cc3)cc2s1	ALR H2O2 inh 98.8 (no result: PglD DTNB)
CC(C)Cc1c(O)nc(SCC(=O)N2CCCCCC2)[nH]c1=O	ALR H2O2 inh 97.4
COc1ccc(CNC(=O)[C@@H]2CC=C[C@@H]3CCN(C4CCCCC4)C(=O)[C@@H]32)cc1	none
COc1ccc(C(=O)NNS(=O)(=O)c2ccccc2)cc1	none (no result: ALR H2O2 inh)
C[C@H](CO)N1C[C@H](C)[C@@H](CN(C)C(=O)NC2CCCCC2)OCCCC[C@H](C)Oc2ccc(NC(=O)Nc3ccccc3)cc2C1=O	none (no result: ALR H2O2 inh, PDI turbidity, CendR NRP1 mod)
O=C(C[C@H]1C[C@@H]2c3cc(NC(=O)NC4CCCC4)ccc3O[C@@H]2[C@@H](CO)O1)NCc1ccc(Cl)cc1	ERp5 block 98 (no result: ALR H2O2 inh, PDI turbidity, CendR NRP1 mod)
Cc1cc(C)nc(SCC(=O)Nc2ccc(N3CCOCC3)cc2)n1	ALR H2O2 inh 98.2 (no result: ERp5 block)
CCOC(=O)[C@H](O)[C@@H](O)c1cccc([C@H](O)[C@@H](O)C(=O)OCC)c1	CendR NRP1 mod 24.4
CC(=NNc1nc2ccccc2s1)c1ncccn1	ARNT-TACC3 inh 63.4 (no result: ALR H2O2 inh, PglD DTNB)
Cn1nnnc1NCc1ccc(Cl)cc1	none (no result: ALR H2O2 inh, PglD DTNB)
Cc1noc(C)c1S(=O)(=O)Nc1ccc2c(c1)CC(=O)N([C@H](C)CO)C[C@H](C)[C@@H](CN(C)S(=O)(=O)c1ccccc1)O2	none (no result: ALR H2O2 inh, PDI turbidity, CendR NRP1 mod)
COc1ccc(-c2nc(CS(=O)CC(=O)N3CCOCC3)c(C)o2)cc1OC (stereo unspecified)	ALR H2O2 inh 100
CCCCNC(=O)CC1N=C2c3ccccc3N=C(SCC(=O)Nc3ccccc3C)N2C1=O (stereo unspecified)	ALR H2O2 inh 93.6 (no result: ERp5 block)
CN(C)c1ccc(NC(=O)CSc2nnc(-c3ccco3)c(-c3ccco3)n2)cc1	none (no result: ALR H2O2 inh)
CCn1c(COc2cc(C)cc(C)c2)nnc1SCC(=O)N1CCN(c2ccccc2)CC1	none (no result: ERp5 block, PglD DTNB)
NCCc1ccc(O)c(O)c1	ALR H2O2 inh 98.7
Cc1c(C(=O)c2ccc(N(C)C)cc2)c2ccccn2c1CCC#N	ALR H2O2 inh 98
Cc1ccnn1CCC(=O)N1CCCC(N2CCN(c3cccc(Cl)c3)CC2)C1 (stereo unspecified)	none
C[C@H]1CN([C@@H](C)CO)C(=O)c2cc(NC(=O)Nc3cccc4ccccc34)ccc2O[C@H]1CN(C)C(=O)Nc1cccc2ccccc12	none (no result: ALR H2O2 inh, PDI turbidity, CendR NRP1 mod)
O=C(CSc1nnc2ccccn12)c1ccc(Cl)cc1	ALR H2O2 inh 85
COc1cc(O)c(C(CCN2CCOCC2)c2ccc(N(C)C)cc2)c(OC)c1 (stereo unspecified)	ALR H2O2 inh 99
C[C@@H]1CN([C@@H](C)CO)C(=O)c2cc(C#CCc3ccccc3)cnc2O[C@@H]1CN(C)Cc1ccccc1	none (no result: ALR H2O2 inh, PDI turbidity, CendR NRP1 mod, ARNT-TACC3 inh, PglD DTNB)
Cc1nn(-c2ccccc2)c(N2CCCC2)c1/C=C1\N=C(c2ccccc2)OC1=O	CendR NRP1 mod 75.7 (no result: ARNT-TACC3 inh, PglD DTNB)
O=c1oc2cc(O)ccc2cc1-c1ccccc1	ALR H2O2 inh 91 (no result: ERp5 block)
COCCOC(=O)N1C(=O)[C@@]2(c3ccccc31)[C@H](C(=O)N1CCc3cc(OC)c(OC)cc3C1)[C@H]1C(=O)O[C@H](c3ccccc3)[C@H](c3ccccc3)N1[C@@H]2c1ccc(O)cc1	none (no result: ALR H2O2 inh, PDI turbidity, CendR NRP1 mod)
O=C(NCC[C@H]1CC[C@H](NS(=O)(=O)c2ccc(F)cc2)[C@@H](CO)O1)Nc1ccc(F)cc1	none (no result: ALR H2O2 inh, PDI turbidity, CendR NRP1 mod)
CNC(=O)c1cc(Nc2nnc(-c3ccc(O)cc3)c3ccccc23)ccc1OC	ALR H2O2 inh 98.5
Cc1noc(C)c1S(=O)(=O)Nc1ccc2c(c1)CC(=O)N([C@H](C)CO)C[C@@H](C)[C@H](CN(C)Cc1ccc(C(F)(F)F)cc1)O2	none (no result: ALR H2O2 inh, PDI turbidity, CendR NRP1 mod)
O=S(=O)(c1ccc2c(c1)CCN2)N1CCOCC1	ALR H2O2 inh 77.7 (no result: ARNT-TACC3 inh)
CCC(C)Nc1nc(-c2ccc3c(c2)NC(=O)CO3)cs1 (stereo unspecified)	ALR H2O2 inh 98 (no result: ERp5 block)
CCCc1nc(SCC(=O)Nc2ccc(N3CCOCC3)cc2)c2ccccc2n1	ALR H2O2 inh 98.5 (no result: ERp5 block)
Cc1cc(SCC(=O)N/N=C/c2ccc(C(=O)O)cc2)nc2ccccc12	ALR H2O2 inh 99
CC(C)c1cc(C(=O)N2CCCC(Nc3ccc(F)cc3)C2)n[nH]1 (stereo unspecified)	ALR H2O2 inh 98.7
Cc1cc(C(=O)Nc2ccc3c(c2)C(=O)N(C)[C@H]2CC[C@@H](CC(=O)N[C@@H](C)c4ccccc4)O[C@H]2CO3)no1	none (no result: ALR H2O2 inh, PDI turbidity, CendR NRP1 mod)
COC(=O)C1=C(C)N(c2cccc(C)c2)C(=O)/C1=C\c1cccs1	CendR NRP1 mod 28 (no result: ERp5 block, PglD DTNB)
COc1cccc(NC(=O)CSc2nccn2-c2cccc(OC)c2)c1	ALR H2O2 inh 98 (no result: ERp5 block)
Oc1c(C(c2cccs2)N2CCN(c3ccccc3)CC2)sc2ncnn12 (stereo unspecified)	ALR H2O2 inh 97 (no result: PDI turbidity)
O=C(C[C@H]1CC[C@@H]2[C@H](COC[C@@H](O)CN2C(=O)c2ccncc2)O1)NCc1cccc(F)c1	none (no result: ALR H2O2 inh, PDI turbidity, CendR NRP1 mod)
COc1ccc(S(=O)(=O)NCc2cccs2)cc1	none (no result: ERp5 block)

Screens as filed in PubChem.
